In the library only some 2.8% were active in any assay of this set; here they are far more common.
Pol kappa inh: blocks human DNA polymerase kappa activity; Q9UBT6; actives 0.53% (n = 400,000); Potency, µM (top dose mostly 107 µM), for the others: top-dose activity, negative = inhibition, actives largely listed as inhibitors; AID 588579; purified Pol kappa, fluorescent DNA synthesis assay, 10 min; also: potency is read from the fitted curve at half-maximal effect; % is scaled to controls: 0 for no effect and ±100 for the full control effect
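Enzyme at 10 nM met test compounds for 15 min at room temperature. Substrate addition (50 nM final) began the reaction, which was monitored by fluorescence at 0 and 10 min.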
PI4K2A block: PI4K2A (human) kinase inhibition. Q9BTU6. purified PI4K2A, ADP-Glo luminescence, 1 h; stronger effect = lower value. activity change, negative = inhibition, % at 76.9 µM. actives 0.13% (n = 420,000). AID 1346378; in the data active = activity change below about -50%; inconclusive = mostly about -30% to -49%;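 also: -100% = wells without enzyme as full effect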
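ADP-Glo luminescence measured ADP generated by PI4K2A enzyme (4 ug/mL before mixing) with 1.2 mM PI substrate (pre-mix) and 300 microM ATP (pre-mix). Tris pH7.5 buffer with MgCl2, Triton X-100; 1 h reaction at ambient temperature.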
PI5P4K alpha inh: PI5P4K alpha (human) kinase inhibition. AID 652105. PI5P4Kalpha enzyme, ADP-Glo luminescence, 60 min; stronger effect = lower value. max response, %. P48426. actives 1.2% (n = 330,000); active = max response of -50% or lower; inconclusive = between -30% and -50%; inactive = -30% or higher; also: value at the top dose of about 77 µM; % is scaled to controls: 0 for no effect and ±100 for the full control effect
Target sequence (P48426 whole entry, looked up): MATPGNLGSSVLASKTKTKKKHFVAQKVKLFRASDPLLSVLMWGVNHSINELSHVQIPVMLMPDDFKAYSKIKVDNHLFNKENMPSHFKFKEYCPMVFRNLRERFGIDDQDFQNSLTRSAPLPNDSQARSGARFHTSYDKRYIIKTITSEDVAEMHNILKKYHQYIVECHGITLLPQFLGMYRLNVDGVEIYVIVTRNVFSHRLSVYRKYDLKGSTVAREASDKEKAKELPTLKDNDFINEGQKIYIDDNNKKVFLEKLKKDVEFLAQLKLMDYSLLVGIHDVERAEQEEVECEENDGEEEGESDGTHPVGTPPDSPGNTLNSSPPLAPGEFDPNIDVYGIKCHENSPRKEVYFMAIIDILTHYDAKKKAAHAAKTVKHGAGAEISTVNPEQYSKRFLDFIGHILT
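PI5P4Kalpha ADP-Glo assay; 5 microM ATP final; 60 min RT reaction; HEPES pH 7.4/EGTA/CHAPS, 5% DMSO; controls lacking substrate or enzyme; luminescent end-point.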
POLI inh: inhibitors of human DNA polymerase iota; Pol iota fluorescent replication assay, 10 min; Potency, µM (series often up to 115 µM), inactives show top-dose activity, negative = inhibition, hits mostly inhibitors; actives 1% (n = 390,000); also: potency is read from the fitted curve at half-maximal effect
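Pol iota at 10 nM preincubated 15 min with compounds at room temperature; reaction started with fluorescent substrate, 50 nM final. Fluorescence read kinetically at 0 and 10 min; buffer-only wells as negative control.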
POLH inh: DNA polymerase eta (human) inhibition; Q9Y253; recombinant Pol eta, fluorescent DNA replication assay; Potency, µM (titrated, usually from 114 µM), without a hit: top-dose activity change, negative = inhibition, actives largely listed as inhibitors; actives 1.2% (n = 390,000); AID 588591; also: potency is read from the fitted curve at half-maximal effect; % is scaled to controls: 0 for no effect and ±100 for the full control effect
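Fluorescent replication assay: 50 nM final substrate added after a 15 min room-temperature compound preincubation with 10 nM enzyme. Signal taken at 0 min and again at 10 min.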
POLB inh: DNA polymerase beta (human) inhibition; P06746; Potency, µM (titrated, usually from 114 µM), for inactives: top-dose activity change, negative = inhibition, most hits filed as inhibitors; actives 1.3% (n = 340,000); Pol beta primer extension/strand displacement, fluorescence kinetic; also: potency is read from the fitted curve at half-maximal effect; % is scaled to controls: 0 for no effect and ±100 for the full control effect
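Values derive from four-parameter Hill fits of normalized kinetic data: reads at 0 and 10 min following addition of 50 nM substrate to 10 nM Pol beta preincubated 15 min with compound.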
An asterisk follows results filed as active; [ ] = remark or other dose. Unless noted, calls follow the shape of the dose curve; as a rule, active = well fitted inhibition curve with a large enough effect; inconclusive = small, poorly fitted or top-dose-only effect, or another doubt; inactive = no such curve, though single readings can be large or run the other way.

How did CCCN(CCC)C(=O)C(CCC(=O)OCCCN1CCN(CCOC(=O)Cc2c(C)n(C(=O)c3ccc(Cl)cc3)c3ccc(OC)cc23)CC1)NC(=O)c1ccccc1 (stereo not drawn) do in these assays?
PI4K2A block: 0

How did O=C(N/N=C/c1cccc([N+](=O)[O-])c1O)c1cccs1 do in these assays?
Pol kappa inh: -5%; PI4K2A block: -1; PI5P4K alpha inh: -51*; POLI inh: -3%; POLH inh: -16%; POLB inh: -4%

What do the screens show for `c1ccc(-c2nn3c(Cn4nnc5ccccc54)nnc3s2)nc1`?
Pol kappa inh: inconclusive; PI4K2A block: -7; POLI inh: inconclusive; POLH inh: 79µM*; POLB inh: 18µM*

How did O=C1CC(=O)N(C2CCCCC2)C(=O)N1c1ccccc1S(=O)(=O)Oc1ccccc1 do in these assays?
PI4K2A block: -26; PI5P4K alpha inh: -64*

Results for O=C(O)c1ccc(/C=N/NC(=O)c2cc3c(ccc4ccccc43)o2)cc1 ?
Pol kappa inh: -34%; PI4K2A block: -5; PI5P4K alpha inh: -19; POLI inh: inconclusive; POLH inh: inconclusive; POLB inh: 40µM*

What do the screens show for `O=C(CSc1nc2c([nH]c3ccccc32)c(=O)n1-c1ccc(Cl)cc1)N1CCCCCC1`?
Pol kappa inh: -1%[60.1 µM]; PI4K2A block: 0; POLI inh: inconclusive; POLH inh: -9%; POLB inh: -23%

What do the screens show for `C=C(CC[C@]12OC(C(=O)O)C(O)(C(=O)O)C(C(=O)O)(O1)C(OC(=O)/C=C/[C@@H](C)C[C@@H](C)CC)C2O)[C@@H](OC(C)=O)[C@H](C)Cc1ccccc1` (stereo partly drawn)?
Pol kappa inh: 79µM*; POLI inh: inconclusive

Results for CS(=O)(=O)Oc1ccc(/C=C2\C(=N)N3N=C(CC(=O)N4CCOCC4)SC3=NC2=O)cc1Cl ?
Pol kappa inh: 2%; PI4K2A block: 1; PI5P4K alpha inh: 2; POLI inh: 21%; POLH inh: -17%; POLB inh: 4%

How did Cc1cccc(N2CCC(N3CCN(C4CCCCC4)C(CCO)C3)CC2)c1C (stereo not drawn) do in these assays?
Pol kappa inh: -1%; PI4K2A block: 4; PI5P4K alpha inh: 7; POLI inh: 49%; POLH inh: -2%; POLB inh: 40µM*

Results for COC(=O)CN1C(=O)[C@H]2[C@@H](c3ccc(C)o3)N3C(=O)CN(Cc4ccc(-c5ccccc5)cc4)C(=O)[C@@]3(C)[C@H]2C1=O ?
Pol kappa inh: 6%; PI4K2A block: 3; PI5P4K alpha inh: -62*; POLI inh: -15%; POLH inh: -5%; POLB inh: 35%

How did Cc1nnc2c3ccccc3nc(Nc3ccccc3C(=O)O)n12 do in these assays?
Pol kappa inh: -11%; PI4K2A block: -2; POLI inh: -13%; POLH inh: 79µM*; POLB inh: -28%

Results for CCOc1ccccc1NC(=O)CSc1nnc(N)s1 ?
Pol kappa inh: -12%; PI4K2A block: -3; POLI inh: 11%; POLH inh: -4%; POLB inh: 2%

How did COCCNC(=O)CSc1nc2cc3c(cc2c(=O)n1Cc1ccc(C(=O)NCCc2ccc(OC)c(OC)c2)cc1)OCO3 do in these assays?
Pol kappa inh: -1%[60.1 µM]; PI4K2A block: -9; POLI inh: -3%; POLH inh: -15%; POLB inh: 19%

Results for N#Cc1cc(Sc2ccccn2)c(Sc2ccccn2)cc1C#N ?
Pol kappa inh: -7%; PI4K2A block: -2; POLI inh: 19%; POLH inh: -3%; POLB inh: 5%

How did Cc1cccc(OCCSc2nc3ccc(NC(=O)COc4ccccc4)cc3s2)c1 do in these assays?
Pol kappa inh: -14%; PI4K2A block: -7; POLI inh: 10%; POLH inh: -9%; POLB inh: 6%

Results for COc1ccc(CCNC(=O)Cn2nc(C)n3c(cc4cc(F)ccc43)c2=O)cc1OC ?
Pol kappa inh: 5%; PI4K2A block: -2; POLI inh: 13%; POLH inh: -11%; POLB inh: 19%

How did O=C1/C(=C/c2ccncc2)SC(=S)N1C1CCCCC1 do in these assays?
Pol kappa inh: 0%; PI4K2A block: 3; PI5P4K alpha inh: 2; POLI inh: 6%; POLH inh: -19%; POLB inh: 16%

Results for CCOC(=O)C1=c2s/c(=C\c3ccncc3)c(=O)n2C(N)=C(C(=O)OC)C1c1ccncc1 (stereo not drawn) ?
Pol kappa inh: 0%; PI4K2A block: -1; PI5P4K alpha inh: -1; POLI inh: 2%; POLH inh: -24%; POLB inh: 30%

What do the screens show for `Cc1ccc(CNC(=O)COC(=O)c2ccccc2OCC(=O)Nc2ccc(Br)cc2)cc1`?
Pol kappa inh: 8%; POLI inh: 5%

How did CCCCCCCCCCCCCCOc1ccc(C(=O)O)o1 do in these assays?
Pol kappa inh: 12µM*

Results for COc1ccc(N2C(=O)CC(S/C(N)=N/N=C/c3ccnc4ccccc34)C2=O)cc1 (stereo not drawn) ?
POLB inh: 33%

How did CC(=O)Nc1ccc(-c2ccnc3c2CC(C)(C(=O)NCc2ccc(F)c(F)c2)O3)cc1 (stereo not drawn) do in these assays?
PI4K2A block: -3; PI5P4K alpha inh: 6

Results for CC(=O)Nc1cccc(-c2cc(NC=O)c3ncc(-c4cccc(C(C)=O)c4)n3c2)c1 ?
PI4K2A block: -6; PI5P4K alpha inh: -55*

What do the screens show for `CCN(CC)C(=O)c1[nH]cnc1C(=O)Nc1cccc(Cl)c1`?
Pol kappa inh: 7%; PI4K2A block: -2; PI5P4K alpha inh: 2; POLI inh: 6%; POLH inh: -8%

Results for CCOc1cc(/C=N/N=C(N)N)ccc1OCc1ccc(Cl)cc1 ?
Pol kappa inh: 6%; PI4K2A block: 1; PI5P4K alpha inh: -6; POLI inh: 13%; POLH inh: -16%; POLB inh: 79µM*

Results for Cn1cccc1C(=O)N1CCN(S(=O)(=O)c2cccs2)CC1 ?
PI4K2A block: -3

Source: PubChem
